SMN2 splice enh – qHTS Assay for Enhancers of SMN2 Splice Variant Expression; HEK293 SMN2-luciferase splicing reporter, luminescence, 30-36 h; Potency, µM (series often up to 46.1 µM), for the others: at the highest dose activity change, positive = activation, actives largely listed as activators; 210,000 compounds, 2.8% hits; further: % of control where 0% means no effect; nearly all actives have a fitted effect of over 55% in size
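HEK293 cells carry an SMN2 […]–luciferase reporter in which exon 7 inclusion puts luciferase in frame. Cells were plated 10-12 h before compound addition, then incubated 30-36 h at 37C. ONE-Glo luminescence was read; sodium butyrate at 4.5 mM final served as control.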
ELG1 repair inh – qHTS screen for small molecules that inhibit ELG1-dependent DNA repair in human embryonic kidney (HEK293T) cells expressing luciferase-tagged ELG1; HEK293T ELG1-luciferase reporter, luminescence, 16 h; DNA damage induced by 5-fluorouridine; Potency, µM (series often up to 46.1 µM), for inactives: top-dose activity change, negative = inhibition, usual class: inhibitors; 330,000 compounds, 2.3% hits; AID 504467, 2011; further: on the % scale 0 is the no-effect control and ±100 the full control effect; nearly all actives have a fitted effect of over 55% in size
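Quantitative HTS, concentration-response format. 2,000 cells/well co-treated with 5-fluorouridine and compound, 16 hr in 5% CO2 at 37 °C; ONE-Glo luminescence read after 30 min.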
Rab9 promoter act – qHTS Assay for Rab9 Promoter Activators; Huh7 Rab9 promoter-luciferase reporter, luminescence, 24 h; Potency, µM (highest dose often 9.22 µM), without a hit: at the highest dose activation, negative = inhibition, hits mostly activators; 320,000 compounds, 2.8% hits; AID 485297, 2010; further: % of control where 0% means no effect; nearly all actives have a fitted effect of over 60% in size
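Cells were plated at 1500 per well in reduced-serum medium with 10% FBS and left 2 h. Compound in DMSO was then added for 24 h at 37 °C. Reporter signal was read by luminescence after 10 min with luciferase detection reagent.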
FLuc modulator – qHTS profiling assay for firefly luciferase inhibitor/activator using purifed enzyme and Km concentrations of substrates (counterscreen for miR-21 project); Luciferin 4-monooxygenase (Photinus pyralis), P08659; purified FLuc, Km substrates, luminescence inhibition; Potency, µM (highest dose often 57.5 µM), for inactives: at the top dose activity change, negative = inhibition, usual class: inhibitors; 360,000 compounds, 6.9% hits;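 further: plate controls were vehicle for no effect and reference inhibitor for full effect; nearly all actives have a fitted effect of over 55% in size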
Target sequence (P08659 whole entry, looked up): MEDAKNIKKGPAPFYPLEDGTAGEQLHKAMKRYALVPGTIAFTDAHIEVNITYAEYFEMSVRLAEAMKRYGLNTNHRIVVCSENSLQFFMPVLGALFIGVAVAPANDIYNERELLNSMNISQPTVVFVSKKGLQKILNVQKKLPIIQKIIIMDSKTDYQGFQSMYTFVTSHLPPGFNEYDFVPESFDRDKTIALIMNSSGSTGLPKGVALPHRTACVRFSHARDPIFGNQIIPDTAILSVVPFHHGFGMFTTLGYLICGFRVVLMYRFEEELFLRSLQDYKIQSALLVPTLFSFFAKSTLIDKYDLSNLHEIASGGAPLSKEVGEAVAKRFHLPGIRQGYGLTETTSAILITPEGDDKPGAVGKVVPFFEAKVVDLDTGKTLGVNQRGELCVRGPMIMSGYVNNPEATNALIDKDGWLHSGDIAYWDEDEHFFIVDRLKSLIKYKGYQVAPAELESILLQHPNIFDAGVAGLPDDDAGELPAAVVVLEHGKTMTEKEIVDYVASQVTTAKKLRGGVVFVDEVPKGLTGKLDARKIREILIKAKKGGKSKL
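Biochemical qHTS of compounds, final roughly 60 µM downward over six points, against 10 nM purified firefly luciferase using Km concentrations of substrates (10 uM D-luciferin, 10 uM ATP) in Tris acetate pH 7.5 buffer; luminescence output.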
ELG1 genotox – qHTS screen for small molecules that induce genotoxicity in human embryonic kidney (HEK293T) cells expressing luciferase-tagged ELG1. HEK293T ELG1-luciferase reporter, luminescence, 16 h. Potency, µM (titrated, usually from 46 µM), without a hit: top-dose activity change, positive = activation, actives largely listed as activators. 330,000 compounds, 1.3% hits; further: % of control where 0% means no effect; nearly all actives have a fitted effect of over 60% in size
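ELG1-luciferase HEK293T cells, 2,000/well; compound pinned in; 16 hr, 37 °C, 5% CO2; ONE-Glo, 30 min RT; luminescence on CCD imager.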
NPC1 promoter act – qHTS Assay for NPC1 Promoter Activators; Huh7 NPC1 promoter luciferase reporter, 24 h; Potency, µM (top dose mostly 9.22 µM), inactives show top-dose activation, actives largely listed as activators; 320,000 compounds, 2.4% hits; AID 485313, 2010; further: % of control where 0% means no effect; nearly all actives have a fitted effect of over 60% in size
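Stably transfected Huh7 (NPC1 promoter→luciferase), 1500 cells/well in Opti-MEM + 10% FBS, 2 h settle, then compound 24 h at 37 °C. Luminescence after 10 min with Amplite reagent.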
The depositor's hits bear a star; ? = inconclusive; . = no result shown; [ ] = remark or other dose. Rows were chosen to be rich in hits. Some 9.2% of all compounds tested hit in one or more screens of this group. The call rests on the fitted dose curve; in most records, active means well fitted curve in the direction sought with a large enough effect; inconclusive means small, poorly fitted or top-dose-only effect, or another doubt; inactive means no such curve, though single readings can be large; an effect the other way counts as inactive or inconclusive. Potency means the concentration at half of the fitted maximal effect.

SMILES	SMN2 splice enh	ELG1 repair inh	Rab9 promoter act	FLuc modulator	ELG1 genotox	NPC1 promoter act
COc1ccc(C(=O)/C=C/c2ccc(F)cc2)c(OC(=O)c2ccc([N+](=O)[O-])cc2)c1	4%	?	-2%	9.5µM*	?	12%
COc1ccccc1C/C(N)=N/OC(=O)c1cccc([N+](=O)[O-])c1C	4%	23µM*	-5%	1%	-8%	-4%
COc1ccccc1N1CCN(C2CCCN(C(=O)c3cccc(-c4ccco4)c3)C2)CC1 (stereo not given)	.	23µM*	-3%	4%	-22%	-1%
CC(C)CCNC(=O)c1cccc(C(=O)NCCC(C)C)c1	-10%	-8%	0%	-1%	2%	-1%
c1ccc(N2OCC3Cn4c(nc5ccccc54)C32)cc1 (stereo not given)	.	?	5%	19µM*	16%	8%
O=C(Nc1ccc(Cl)cc1Cl)c1ccc(Br)o1	.	?	?	13µM*	?	2.2µM*
COCCCn1cnc2oc3nc4ccccc4nc3c2c1=O	10µM*	?	0.63µM*	7.6µM*	2.1µM*	1.6µM*
O=C(NC(=S)Nc1ccccc1C(=O)O)c1ccc2ccccc2c1	.	-26%	14%	?	2%	-1%
O=C(O)C(Nc1nc(C(F)(F)F)nc2ccccc12)c1ccccc1 (stereo not given)	.	5%	1%	0%	3%	1%
Cc1cc(F)ccc1NC(=O)C1CCCN(S(=O)(=O)c2ccc3c(c2)CCCC(=O)N3)C1 (stereo not given)	.	.	.	-5%	.	.
CCOc1ccccc1NS(=O)(=O)c1c(-c2ccc(C)cc2)csc1C(=O)OC	.	.	.	7%	.	.
Cc1ccc(SC(=O)c2c([N+](=O)[O-])c(C)nn2C)cc1	.	-1%	0%	-4%	-9%	-1%
Cc1ccc(OCC(=O)Nc2ccc(N3CCOCC3)cc2)c([N+](=O)[O-])n1	-18%	-25%	-4%	0%	-2%	-10%
COc1cccc(COC(=O)Nc2ccccc2F)c1	.	?	2µM*	11µM*	4.1µM*	1.1µM*
CCOC(=O)C1=C(COC(=O)c2ccc3ccccc3c2O)NC(=O)NC1C (stereo not given)	.	?	9%	-10%	-1%	0%
COc1ccccc1CNC(=O)Cn1c(-c2cccs2)cc2cc(F)ccc21	.	.	.	2%	.	.
COc1ccc(/C=N/NC(=O)c2ccc(F)cc2)cc1CN1CCc2cc(OC)c(OC)cc2C1C (stereo not given)	3%	21µM*	2%	-10%	-8%	-13%
CC(C)n1c(-c2cccnc2)nc2cnccc21	-8%	13µM*	-2%	3%	-9%	1%
CN(C)CCN(C(=O)c1ccc2c(c1)CCCC2)c1nc2c(F)cccc2s1	.	?	6%	11µM*	?	2%
Cc1nc2cnc(N3CCNCC3)nc2n(-c2ccccc2)c1=O	-4%	.	.	.	.	.
Fc1cccc(Cl)c1Cn1nnc(-c2ccc3c(c2)OCO3)n1	13µM*	?	?	12µM*	?	?
O=c1cc(Cl)[nH]c(=O)n1CCNc1ncc(C(F)(F)F)cc1Cl	?	?	3.2µM*	13µM*	13%	?
O=C(Nc1ccc2sccc2c1)c1cccc(N2C(=O)CCC2=O)c1	19%	?	4µM*	8.5µM*	18µM*	?
N#C/C(=C\Nc1ccccn1)C(=O)C1CC1	-7%[9.22 µM]	.	.	.	.	.
CC(=O)N(/N=C1\Sc2ccccc2C1=O)c1ccccc1	14µM*	?	23%	?	?	23%
Cn1c(CNC(=O)c2ccc(F)cc2)nc2ccccc21	-1%	-2%	-5%	-1%	1%	2%
Cc1ccc(N(C(=O)CS(=O)CC(=O)Nc2ccc(F)cc2)C(C)C(=O)NC(C)(C)C)cc1 (stereo not given)	.	?	3%	-2%	3%	4%
